Where “and” joins values, the source holds several entries; their conditions need not be identical. Equal entries are not always repeated. The panel holds about 79,000 compounds, 15% with a hit somewhere; the sample as a whole holds those more often. Some compounds were tested as several samples or in several runs, with calls that do not always agree. Calls of active or inactive are those of the source. No stated cut-off is given here; in the data, active means growth inhibition above about 70%; inactive means the rest.
Key:
[1] = NCI Yeast Anticancer Drug Screen. Data for the rad50 strain (AID 155);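 further: 0% = growth of vehicle-only cultures of the same strain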; conditions: S. cerevisiae rad50 strain growth inhibition, stronger effect = higher value
Procedure, shortened: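 Genetically altered yeast (DNA repair pathway); compound treatment; growth inhibition vs vehicle ctrl.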

[2] = NCI Yeast Anticancer Drug Screen. Data for the mec2-1 strain (AID 157); conditions: S. cerevisiae mec2-1 strain, stronger effect = higher value
Procedure, shortened: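 Vehicle-treated cultures served as reference for growth inhibition of compound-exposed mec2-1 yeast.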

[3] = NCI Yeast Anticancer Drug Screen. Data for the sgs1 mgt1 strain (AID 161);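 further: 0% = growth of cultures given vehicle only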; conditions: S. cerevisiae sgs1 mgt1 strain, stronger effect = higher value
Procedure, shortened: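 Mutant yeast exposed to compound; growth scored against vehicle-only wells.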

[4] = NCI Yeast Anticancer Drug Screen. Data for the cln2 rad14 strain (AID 165);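 further: 0% = growth equal to vehicle treated cultures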; conditions: S. cerevisiae cln2 rad14 strain, stronger effect = higher value
Procedure, shortened: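 Each compound was tested on cln2 rad14 yeast. Inhibition of growth was calculated against vehicle-exposed controls.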

[5] = NCI Yeast Anticancer Drug Screen. Data for the bub3 strain (AID 167); conditions: S. cerevisiae bub3 mutant strain, stronger effect = higher value
Procedure, shortened: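 Yeast carrying a defined mutation is treated with each compound, and growth is compared with that of vehicle-exposed cells to give inhibition.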

[6] = NCI Yeast Anticancer Drug Screen. Data for the mlh1 rad18 strain (AID 175); conditions: S. cerevisiae mlh1 rad18 strain growth inhibition, stronger effect = higher value
Procedure, shortened: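 Vehicle-treated cultures served as the reference for growth inhibition in a yeast strain carrying DNA damage repair alterations exposed to each compound.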

[7] = at 5.0 µM (retest, dose inferred, filed as 0.5)
[8] = at 50.0 µM (retest, dose inferred, filed as 5.0)

Measured: growth inhibition

O=C1OC(c2cccnc2)OC(c2ccccc2)=C1C(=O)c1ccccc1 (configuration not stated)
active: [1]; [8] 99% | [1]; at 50.0 µM 99.4% | [2]; [8] 99% | [2]; at 50.0 µM 99.5% | [3]; [8] 98% | [3]; at 50.0 µM 99.5% | [4]; [8] 99% | [4]; at 50.0 µM 98.7% | [5]; [8] 99% | [5]; at 50.0 µM 98.8% | [6]; [8] 99% | [6]; at 50.0 µM 99.2%
inactive: [1]; [7] 5% | [2]; [7] 23% | [3]; [7] 4% | [4]; [7] 12% | [5]; [7] -4% | [6]; [7] 33%

CCN(CC)CCOc1ccc2c(C)c(-c3ccccc3)c(=O)oc2c1
inactive: [1]; [7] 0% | [1]; [8] 23% | [1]; at 50.0 µM 62% | [2]; [7] -3% | [2]; [8] 34% | [2]; at 50.0 µM 3% | [3]; [7] 10% | [3]; [8] 38% | [3]; at 50.0 µM 34.8% | [4]; [7] -5% | [4]; [8] 18% | [4]; at 50.0 µM -44.8% | [5]; [7] -4% | [5]; [8] 27% | [5]; at 50.0 µM 60.8% | [6]; [7] 2% | [6]; [8] 30% | [6]; at 50.0 µM 21.1%

CN(C)CCC(=O)c1cccc([N+](=O)[O-])c1
39.3% (inactive) and 83.9% (active): [1]; at 50.0 µM
11.4% (inactive) and 96% (active): [3]; at 50.0 µM
inactive: [1]; [7] 10% | [2]; [7] 13% | [3]; [7] 12% | [4]; [7] 7% | [4]; at 50.0 µM 31.4% and 34.9% | [5]; [7] 2% | [6]; [7] 11%
33.4% (inactive) and 96.8% (active): [6]; at 50.0 µM
4.1% (inactive) and 88.5% (active): [2]; at 50.0 µM
14.5% (inactive) and 90.2% (active): [5]; at 50.0 µM
active: [1]; [8] 85% | [2]; [8] 87% | [3]; [8] 89% | [4]; [8] 71% | [5]; [8] 92% | [6]; [8] 96%

O=C1CSC(=S)N1c1ccc(Cl)c(C(F)(F)F)c1
active: [1]; at 50.0 µM 97.5% | [2]; at 50.0 µM 97.7% | [3]; [8] 97% | [3]; at 50.0 µM 98.9% | [5]; at 50.0 µM 98.5% | [6]; [8] 95% | [6]; at 50.0 µM 98.3%
inactive: [1]; [7] -1% | [1]; [8] 36% | [2]; [7] 0% | [2]; [8] 11% | [3]; [7] 6% | [4]; [7] -4% | [4]; [8] -10% | [4]; at 50.0 µM 58.4% | [5]; [7] -6% | [5]; [8] 56% | [6]; [7] 11%

OC(c1nc2ccccc2[nH]1)C(O)C(O)C(O)c1nc2ccccc2[nH]1 (configuration not stated)
inactive: [1]; [7] -2% | [1]; [8] -28% | [1]; at 50.0 µM -8.95% and 19.2% | [2]; [7] -25% | [2]; [8] -18% | [2]; at 50.0 µM -15.1% and 2.95% | [3]; [7] -20% | [3]; [8] 1% | [3]; at 50.0 µM -18.4% and 17.9% | [4]; [7] 0% | [4]; [8] -3% | [4]; at 50.0 µM 2.25% and -6.8% | [5]; [7] -15% | [5]; [8] -28% | [5]; at 50.0 µM -38.5% and 44.8% | [6]; [7] -22% | [6]; [8] -49% | [6]; at 50.0 µM 2.85% and 22%

CCCCCCCCCCCCCCCCCC(=O)NCCO
inactive: [1]; [7] -3% | [1]; [8] -6% | [1]; at 50.0 µM -12.3% and 16.8% | [2]; [7] -1% | [2]; [8] -5% | [2]; at 50.0 µM -6.6% and -7.3% | [3]; [7] 0% | [3]; [8] -4% | [3]; at 50.0 µM -20.2% and -8.5% | [4]; [7] 1% | [4]; [8] -8% | [4]; at 50.0 µM -23.9% and 37.4% | [5]; [7] 4% | [5]; [8] 7% | [5]; at 50.0 µM -3.75% and 1.55% | [6]; [7] 0% | [6]; [8] -8% | [6]; at 50.0 µM 3.7% and 10.8%

Fc1cccc(NC(=S)SCc2ccc(Cl)c(Cl)c2)c1
inactive: [1]; [7] 8% | [2]; [7] 3% | [3]; [7] 6% | [4]; [7] -7% | [5]; [7] 0% | [6]; [7] 4%
active: [1]; [8] 94% | [1]; at 50.0 µM 98.2% | [2]; [8] 93% | [2]; at 50.0 µM 99.2% | [3]; [8] 98% | [3]; at 50.0 µM 99% | [4]; [8] 85% | [4]; at 50.0 µM 98.8% | [5]; [8] 95% | [5]; at 50.0 µM 98% | [6]; [8] 96% | [6]; at 50.0 µM 99%

CCCCCC[C@H](C/C=C\CCCCCCCC(=O)OC)OC(C)=O
inactive: [1]; [7] -6% | [1]; [8] 27% | [1]; at 50.0 µM -0.2% and -4.1% | [2]; [7] -4% | [2]; [8] 69% | [2]; at 50.0 µM 2.25% and -0.75% | [3]; [7] -6% | [3]; [8] 42% | [3]; at 50.0 µM 29.2% and -40.8% | [4]; [7] -1% | [4]; [8] -4% | [5]; [7] -6% | [5]; at 50.0 µM 3.65% and -26.2% | [6]; [7] -3% | [6]; [8] 21% | [6]; at 50.0 µM 9.45% and -22.9%
73.5% (active) and 54.6% (inactive): [4]; at 50.0 µM
active: [5]; [8] 92%

Cn1c(N)nc(=O)c2[nH]cnc21
active: [4]; at 50.0 µM 86.8%
inactive: [1]; [7] -1% | [1]; [8] -1% | [1]; at 50.0 µM -4.3% | [2]; [7] -1% | [2]; [8] -2% | [2]; at 50.0 µM 11.8% | [3]; [7] -3% | [3]; [8] -4% | [3]; at 50.0 µM 6.9% | [4]; [7] 2% | [4]; [8] -3% | [5]; [7] 1% | [5]; [8] -3% | [5]; at 50.0 µM -9.25% | [6]; [7] -3% | [6]; [8] 0% | [6]; at 50.0 µM -17.2%

Nc1nnc(/C=C/c2ccccc2)o1
inactive: [1]; [7] 2% | [1]; [8] -22% | [1]; at 50.0 µM 19.5% | [2]; [7] 8% | [2]; [8] -21% | [2]; at 50.0 µM -21.6% | [3]; [7] -8% | [3]; [8] -9% | [3]; at 50.0 µM -4.6% | [4]; [7] 1% | [4]; [8] -4% | [4]; at 50.0 µM 42.2% | [5]; [7] 1% | [5]; [8] -4% | [5]; at 50.0 µM -1.9% | [6]; [7] 7% | [6]; [8] 21% | [6]; at 50.0 µM -10.2%

CCCCCCCCCCCCCCCCCCOCC(COP(=O)([O-])OCC[N+](C)(C)C)OC (configuration not stated)
90% (active) and 20.7% (inactive): [1]; at 50.0 µM
inactive: [1]; [7] -16% | [1]; [8] -9% | [2]; [7] -4% | [2]; [8] -28% | [3]; [7] -13% | [3]; [8] -14% | [4]; [7] -1% | [4]; [8] -46% | [5]; [7] -16% | [5]; [8] -28% | [6]; [7] -59% | [6]; [8] -88% | [6]; at 50.0 µM -1.25% and -47%
91.5% (active) and -31.4% (inactive): [3]; at 50.0 µM
88.2% (active) and 9.5% (inactive): [4]; at 50.0 µM
90.5% (active) and -7.55% (inactive): [5]; at 50.0 µM
91.4% (active) and -4.35% (inactive): [2]; at 50.0 µM

CCCCCCCCOC(=O)c1cc(O)c(O)c(O)c1
inactive: [1]; [7] 49% | [1]; [8] 64% | [2]; [7] 46% | [2]; [8] 68% | [3]; [7] 59% | [4]; [7] 48% | [6]; [7] 44% | [6]; [8] 59%
active: [1]; at 50.0 µM 89.2% | [2]; at 50.0 µM 91.7% | [3]; [8] 98% | [3]; at 50.0 µM 93% | [4]; [8] 98% | [4]; at 50.0 µM 90% | [5]; [7] 70% | [5]; [8] 97% | [5]; at 50.0 µM 89.8% | [6]; at 50.0 µM 89.2%

CCCCCCCCCCCC[N+](C)(C)Cc1ccccc1
57% (inactive) and 92% (active): [5]; [7]
58% (inactive) and 95% (active): [1]; [7]
active: [1]; [8] 99% and 98% | [1]; at 50.0 µM 85.7% and 97.7% | [2]; [7] 75% and 93% | [2]; [8] 100% and 98% | [2]; at 50.0 µM 99.8% and 98.3% | [3]; [7] 91% and 99% | [3]; [8] 100% and 98% | [3]; at 50.0 µM 98% and 99.4% | [4]; [8] 99% and 97% | [4]; at 50.0 µM 99.4% and 98% | [5]; [8] 100% and 98% | [5]; at 50.0 µM 99.5% and 99.3% | [6]; [7] 81% and 96% | [6]; [8] 99% and 98% | [6]; at 50.0 µM 99.7% and 98.5%
56% (inactive) and 88% (active): [4]; [7]

Cc1cc([N+](=O)[O-])c(C)c2c1[nH]c1ccc(O)cc12
inactive: [1]; [7] 52% | [2]; [7] 46% | [3]; [7] 23% | [4]; [7] 50%
active: [1]; [8] 93% | [1]; at 50.0 µM 87% | [2]; [8] 94% | [2]; at 50.0 µM 88.8% | [3]; [8] 94% | [3]; at 50.0 µM 88.2% | [4]; [8] 96% | [4]; at 50.0 µM 85.5% | [5]; [7] 78% | [5]; [8] 96% | [5]; at 50.0 µM 88.8% | [6]; [7] 73% | [6]; [8] 95% | [6]; at 50.0 µM 82.7%

From PubChem BioAssay (NCI)
